# Source: PubChem BioAssay
# Sampled rows, rich in hits. Any-hit rate of the full collection: about 1.8%.
# ABCB6 inh MLPCN: human ABCB6 transporter inhibition | K562-ABCB6 porphyrin accumulation, flow cytometry, 1 h; stronger effect = lower value | fluorescence ratio to DMSO, % at 10 µM | actives 0.19% (n = 360,000) | AID 602162;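 active means fluorescence ratio to DMSO below 75%, the collection mean minus 3 SD; inconclusive means too few cells collected in the well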;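 further: signal is porphyrin accumulated inside mitochondria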
# Granule exo inh: lytic granule exocytosis inhibition. TALL-104 LAMP-1 surface exposure, flow cytometry; cells stimulated with thapsigargin and PMA. inhibition, % at 10 µM. actives 0.66% (n = 360,000). AID 651702;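 active means inhibition above about 55%, limit read from the data; inconclusive means no clear call, values can overlap the other calls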
# Myeloid diff 2: compounds promoting myeloid differentiation | ER-HoxA9 myeloid progenitors, lysozyme-GFP differentiation, flow cytometry | actives 1% (n = 360,000) | calls only at 10 µM;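 active means normalized GFP-positive differentiation at or above the plate's own cutoff, the solvent-only control mean plus 3 SD; inconclusive means no clear call, values can overlap the other calls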;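 further: cells exposed to compound for four days before flow analysis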
# Numbers stand for hits; . = inactive; ? = inconclusive; / = no result given; + = active, no number.
SMILES,ABCB6 inh MLPCN,Granule exo inh,Myeloid diff 2
O=S(=O)(c1ccc2c(c1)C(=NO)c1cc(S(=O)(=O)N3CCCCC3)ccc1-2)N1CCCCC1,72,.,.
COCC(=O)O[C@]1(CCN(C)CCCc2nc3ccccc3[nH]2)CCc2cc(F)ccc2[C@@H]1C(C)C,.,63,?
CCOC(=O)c1ccc(N(CCC2CO2)S(=O)(=O)c2ccc(C)cc2)cc1 (centres undefined),.,.,.
COc1ccc(-c2sc3cc4c(cc3c2C#Cc2cncn2C)OCO4)cc1,.,.,/
CCN1C[C@@H]2[C@@H]3C(=O)N(Cc4ccccc4)C(=O)[C@@H]3[C@](CC)(C1=O)N2C(=O)c1ccc(F)cc1,.,.,.
CC(=O)O[C@@H]1C[C@@]2(C)[C@@H](CC[C@H]2[C@@H](C)/C=C\CC(C)C)C2=C[C@@H](O)[C@@]3(O)C[C@@H](O)[C@H](O)C[C@]3(CO)[C@]21O,.,.,.
O=C(NCC1(c2ccccc2)CCCC1)c1ccccc1Br,.,.,.
COc1ccc(/C=N/NC(=O)c2cc3c(OC)ccc(OC)c3[nH]2)cc1O,.,62,/
CCOc1ccc(-n2c(SCC(=O)Nc3ccc(CC)cc3)nc3n[nH]c(C)c3c2=N)cc1,.,.,+
N=c1n(CC(=O)c2ccc([N+](=O)[O-])cc2)c2ccccc2n1Cc1ccccc1,.,76.5,.
CCOc1ccc(OCC)c(NC(=O)CN(c2ccc(C)cc2)S(=O)(=O)c2c(C)noc2C)c1,.,.,.
Cc1cccc(N2CCN(C(=O)c3cn(C)c(=O)c4c3c3ccccc3n4C)CC2)c1C,.,.,.
COc1ccc(Nc2nc(N)nc(CCl)n2)cc1,.,57.1,.
Cc1cccc(N2CCN(C(=O)Cc3ccccc3[N+](=O)[O-])CC2)c1C,.,.,.
COc1ccc(-c2cc([C@H]3[C@H]4C=CC[C@@H](C)[C@@H]4C(=O)N3Cc3ccccc3)ccc2F)cc1OC,.,.,.
CCOC(=O)c1c2c3c(c(Cl)ccc3[nH]c1=O)C(=O)c1ccccc1-2,.,92,.
O=C(C1CCN(S(=O)(=O)c2ccc(Cl)cc2)CC1)N1CCC1,.,.,.
O=C(Nc1ccccn1)c1cccs1,.,.,.
O=C1c2cccc3c([N+](=O)[O-])ccc(c23)C(=O)N1CCc1ccccn1,.,.,?
COc1ccc(OCC(=O)N2CCN(C(=O)c3ccc(F)cc3)CC2)cc1,.,.,.
Cc1ccccc1C(=O)N/N=C/c1ccc([N+](=O)[O-])s1,.,.,.
CC(NC(=O)/C(C#N)=C1\N=C(NC(=O)c2cccs2)c2ccccc21)c1ccccc1 (centres undefined),.,.,+
COc1ccc(F)cc1C(=O)C1CCCN(C(=O)c2ccc(C(C)=O)s2)C1 (centres undefined),.,.,.
O=C(CC12CC3CC(CC(C3)C1)C2)NCCN1CCOCC1,.,.,.
COc1ccc(-c2cnc3c(NC=O)cc(-c4ccc(S(C)(=O)=O)cc4)cn23)cc1OC,.,.,/
SMILES,ABCB6 inh MLPCN,Granule exo inh,Myeloid diff 2
CC1CC(C)CN(CCCNS(=O)(=O)c2ccc3c(c2)oc(=O)n3C)C1 (centres undefined),.,.,+
CCN(C(=O)COC(=O)c1c(C)nn(-c2ccccc2)c1C)C1CCS(=O)(=O)C1 (centres undefined),.,.,.
CN(C)/C=C(/C#N)C(=O)c1cccc(Oc2ccc(C(C)(C)C)cc2)c1,.,.,.
COc1ccc(OC)c(NC(=O)CSc2ncnc3c2cnn3-c2ccccc2Cl)c1,.,.,+
O=C(NCCS(=O)(=O)N1CCN(c2cccc(Cl)c2)CC1)c1ccco1,.,.,.
Cc1cc(C)cc(OCC(=O)N(Cc2ccccc2)C2CCS(=O)(=O)C2)c1 (centres undefined),.,.,.
CCOC(=O)C1CCCN(C(=O)CN2C(=O)c3ccccc3S2(=O)=O)C1 (centres undefined),.,.,.
COC(C[C@H]1O[C@@H]1[C@H](O)COCc1ccccc1)OC,.,.,+
COc1cc(N=Nc2ccc(Br)cc2)cc(C=O)c1O,.,105.2,.
Cc1ccccc1NC(=O)Cc1nc(COC(=O)c2cccc([N+](=O)[O-])c2)cs1,.,.,?
CC(C)CCC(O)(CCC(C)C)C(=O)NNc1ccccc1,.,.,+
O=C(c1ccc(S(=O)(=O)N2CCCCC2)cc1)N1CCCC(C(F)(F)F)C1 (centres undefined),.,.,.
C[C@H](CO)N1C[C@H](C)[C@H](CN(C)Cc2ccncc2)Oc2ncc(C#CC3CC3)cc2C1=O,.,.,.
CC(C)(C)C1CCC2(CC1)C(C#N)=C(SCC(=O)Nc1ccccc1)NC(=O)C2C#N (centres undefined),.,.,.
Cc1ncc(CN2CCC(C(=O)Nc3cccc(-c4cscn4)c3)CC2)cn1,.,.,.
CC(=O)c1ccc(C(=O)Nc2sc3c(c2C(N)=O)CCN(Cc2ccccc2)C3)cc1,.,.,+
COc1cc(/C=N/NC(=O)c2nnn(-c3nonc3N)c2C)ccc1OCc1ccc(Cl)cc1,.,.,.
CCOC(=O)C1(CCOc2ccccc2)CCN(Cc2ccc(OCCO)cc2)CC1,.,.,.
Cc1c(C(=O)N2CCCCC2)c(S(=O)(=O)Nc2ccc(F)cc2F)c(C)n1C,.,.,.
Cc1ccc(N2CC(C(=O)OCC(=O)Nc3cc(C)on3)CC2=O)c(C)c1 (centres undefined),.,.,+
COc1ccc(CC(=O)Nc2ccc(-c3nc4cc(C)ccc4o3)c(O)c2)cc1OC,.,.,.
CCC1C(=O)C[C@H]2CCN3C(=O)CCCC1C23 (some centres undefined),.,.,.
CCc1ccc2cc3c(cc2n1)C(=O)c1ccccc1-3,.,.,.
Cc1ccccc1S(=O)(=O)N(C)C[C@H]1OCc2cnnn2CCCC(=O)N([C@H](C)CO)C[C@H]1C,.,.,+
Cc1ccc(/C=C2/NC(=O)N(Cc3ccccc3F)C2=O)s1,.,.,+
SMILES,ABCB6 inh MLPCN,Granule exo inh,Myeloid diff 2
C=CCNC(=O)C1CCC(CNc2nc(=S)[nH]c3ccccc23)CC1 (centres undefined),.,.,.
CCOc1ccc(N(CC(=O)Nc2ccccc2Cl)S(C)(=O)=O)cc1,.,.,.
COc1ccccc1NS(=O)(=O)c1ccc(Cl)c(NC(=O)c2sc3cc(Cl)ccc3c2Cl)c1,.,.,/
COc1ccc(OCCOc2ccc(/C=C3\C(=N)N4N=C(C)SC4=NC3=O)cc2)cc1,.,.,.
CC1(C)CC[C@]2(C(=O)O[C@@H]3O[C@H](CO)[C@@H](O)[C@H](O)[C@H]3O)CC[C@]3(C)C(=CCC4[C@@]5(C)CC[C@H](O[C@@H]6O[C@H](C(=O)O)[C@@H](O[C@H]7OC[C@@H](O)[C@@H](O)[C@@H]7O)[C@H](O)[C@H]6O)C(C)(C)C5CC[C@]43C)[C@@H]2C1 (some centres undefined),.,56,.
CN(C)CCNc1ncnc2c1ncn2[C@H]1CN(Cc2ccc(-c3ccccc3)cc2)C[C@@H](CO)O1,.,.,.
C=CCSC(=C(C#N)C#N)c1cc2c([nH]1)CCCC2,.,.,+
CC1(C2CC2)NC(=O)N(CC(=O)N2CCN(c3ccccc3)CC2)C1=O (centres undefined),.,.,.
NC(=O)c1ccc(N2CCN(c3ccccc3O)CC2)c([N+](=O)[O-])c1,.,.,.
COc1cc(-c2nnc(SCC(=O)Nc3cc(C)on3)n2C)cc(OC)c1O,.,.,.
CC(OC(=O)[C@@H](NC(=O)OCc1ccccc1)C(C)C)C(=O)Nc1ccc(N2CCOCC2)cc1 (some centres undefined),.,.,.
CCCCCC(=O)Nc1ccc(S(=O)(=O)NC2=NCCCCC2)cc1,.,.,.
CCC1=C(OC(=O)N(CC)CC)N2C(=O)OC(=NCC(=O)OC)[C@]2(Cc2ccccc2)[C@H]2C1=CC[C@H]1C(=O)N(c3ccccc3)C(=O)[C@H]12,.,.,.
COCCNc1nnc(Cc2ccccc2)c(=O)[nH]1,.,.,+
[O-][n+]1c(/C=C/c2ccccc2)ccc2ccccc21,.,86.9,.
CC(Oc1ccccc1)C(=O)NNC(=O)c1cccs1 (centres undefined),/,.,+
CCOc1ccc(NC(=O)c2ccc(N3CC4CC(C3)c3cccc(=O)n3C4)c(NC(=O)c3cccnc3)c2)cc1 (centres undefined),.,.,?
